From PubChem BioAssay AID504467 (National Center for Advancing Translational Sciences (NCATS), 2011) come the findings set out here.

About 7,700 (2.3%) of roughly 330,000 compounds were called active. Roughly 26% stayed inconclusive and do not appear here. Calls come from the whole dose curve; as a rule, active = well fitted inhibition curve with a large enough effect; inconclusive = small, poorly fitted or top-dose-only effect, or effect the other way; inactive = flat fitted curve, though single readings scatter. What follows is part of a selection rich in actives, with near analogues and random picks from the rest.
% is set by controls: 0 for no effect and ±100 for the full control effect; potency is the fitted concentration of half-maximal effect.

This experiment in a line: qHTS screen for small molecules that inhibit ELG1-dependent DNA repair in human embryonic kidney (HEK293T) cells expressing luciferase-tagged ELG1. Note: nearly all actives have a fitted effect of over 55% in size. The following applies: HEK293T ELG1-luciferase reporter, luminescence, 16 h, DNA damage induced by 5-fluorouridine; series mostly up to 46.1 µM; activity change, negative = inhibition: at the top concentration. An outline of the steps:
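Overnight (16 hr) co-exposure of 2,000 cells/well to 5-fluorouridine and compound at 37 °C preceded detection. Luciferase was quantified via ONE-Glo luminescence; loss of signal denotes inhibition.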
In the case of `Cc1ccc(NS(=O)(=O)c2ccc(F)cc2)nc1`, the “activity change, negative = inhibition” value was -1.5% (inactive).

As to `CCc1ccc(OCC(=O)N(Cc2ccccc2)C2CCS(=O)(=O)C2)cc1` (stereo not drawn), the “activity change, negative = inhibition” value is -4% (inactive).

Consider `CCOC(=O)N1CCN(C(=O)c2ccc(S(=O)(=O)Nc3cccc(C(F)(F)F)c3)cc2)CC1`, for which the “activity change, negative = inhibition” value is -25.5% (inactive).

For the compound `COc1cc(C(=O)NC2CCN(Cc3ccccc3)CC2)cc(Cl)c1OC(C)C`, the “activity change, negative = inhibition” value was -12.8% (inactive).

With `O=C(c1cc(-c2ccc(Cl)s2)nc2ccccc12)N1CCOCC1`, the “activity change, negative = inhibition” value is -3.24% (inactive).

For the compound `Cc1cc(C)cc(NC(=O)CCN2C(=O)c3ccccc3C2=O)c1`, the “activity change, negative = inhibition” value is -4.22% (inactive).

As to `CC(Oc1ccc(Cl)cc1Cl)C(=O)/C=C/N(C)C` (stereo not drawn), the “activity change, negative = inhibition” value is 2.25% (inactive).

Take `CCCC(=O)Nc1cccc(NC(=S)NC(=O)C(C)Oc2ccc(Cl)cc2Cl)c1` (stereo not drawn): the Potency is 20.6 µM (active).

For `CC(Oc1ccc(F)cc1)C(=O)N1CCN(c2ncccn2)CC1` (stereo not drawn), the “activity change, negative = inhibition” value was -3.2% (inactive).

`Cc1cccc2nc(CSc3nc4[nH]ncc4c(=O)n3-c3cccc(Cl)c3)cc(=O)n12`: the Potency is 20.6 µM (active).

`Cc1ccc(NC(=O)CCC(=O)N2CCC(c3ccccc3)=N2)cc1S(=O)(=O)N1CCCCC1`: the “activity change, negative = inhibition” value is 18.5% (inactive).

For `Cn1nccc1CNC(=O)c1ccnn1C`, the “activity change, negative = inhibition” value was -1.3% (inactive).

With `Cc1ccc(Cn2cc(C(=O)NN)c(=O)c3ccc(F)cc32)cc1`, the “activity change, negative = inhibition” value is -19.1% (inactive).

In the case of `Cc1ccc(C)c(S(=O)(=O)N2CCN(c3ncnc4sccc34)CC2)c1`, the Potency was 1.83 µM (active).

On to `COc1ccccc1NS(=O)(=O)c1ccc(C)c(C(=O)NCC(c2ccco2)N(C)C)c1` (stereo not drawn), for which the “activity change, negative = inhibition” value was 7.5% (inactive).

As to `CC1=C[C@H]2Cc3cc(C)cc(C)c3S(=O)(=O)[C@@H]2C=C1`, the Potency was 16.4 µM (active).

In the case of `Cc1ccc(-n2nc3c(=O)n(C(C)C(=O)NCc4ccc5c(c4)OCO5)nc(C)c3c2C)cc1` (stereo not drawn), the “activity change, negative = inhibition” value was -19.3% (inactive).

For the compound `CCOc1ccc(CCNC(=O)COC(=O)c2c(OC)cccc2OC)cc1OCC`, the “activity change, negative = inhibition” value is -5.36% (inactive).

For `COc1cccc(/C=N/Nc2ncc(C(F)(F)F)cc2Cl)c1O`, the “activity change, negative = inhibition” value was 15.3% (inactive).

Take `COc1ccccc1CNC(=O)[C@@H]1CCCN1C(=O)[C@@H]1Cc2ccccc2CN1C(=O)OC(C)(C)C`: the “activity change, negative = inhibition” value is 12.9% (inactive).

Regarding `CN(C)S(=O)(=O)c1cccc(NC(=O)Cc2ccsc2)c1`, the “activity change, negative = inhibition” value was -4.35% (inactive).

As for `CCn1c(NCCc2ccc(OC)c(OC)c2)nc2c1c(=O)n(C)c(=O)n2C`, the Potency was 11.6 µM (active).

As to `O=C(N/N=C/C=C/c1ccccc1)C1CC1(c1ccccc1)c1ccccc1` (stereo not drawn), the “activity change, negative = inhibition” value was 3.5% (inactive).

For `COc1ccccc1N1CCN(S(=O)(=O)CCNC(=O)c2ccc(OC(C)C)cc2)CC1`, the Potency was 13 µM (active).

With `COc1ccc(Cc2nnc(N/N=C/c3ccccc3O)[nH]c2=O)cc1OC`, the Potency was 4.11 µM (active).

Regarding `COc1cc(OC)cc(-c2c(-c3cccs3)c3cc(-c4ccc(OC)cc4F)ccc3n2C)c1`, the “activity change, negative = inhibition” value is 2.8% (inactive).

Consider `Cc1cc(C)c2cc(CN(Cc3nnnn3Cc3ccc(F)cc3)C3CCCC3)c(=O)[nH]c2c1`, for which the “activity change, negative = inhibition” value is 4.9% (inactive).

Consider `O=C(NNC(=O)c1cccc(S(=O)(=O)Nc2ccc(Cl)cc2)c1)c1ccc(=O)[nH]c1`, for which the “activity change, negative = inhibition” value was 1.65% (inactive).

Regarding `COc1ccc(-c2nn(-c3ccccc3)cc2/C=N/Nc2ccccn2)cc1OC`, the Potency was 14.6 µM (active).

`COCCn1cnc2c1c(=O)n(Cc1ccc(Br)cc1)c(=O)n2Cc1ccccc1`: the “activity change, negative = inhibition” value was -9.32% (inactive).

Consider `O=C(CN1C(=O)CCC1=O)Nc1ccc(S(=O)(=O)N2CCOCC2)cc1`, for which the “activity change, negative = inhibition” value was 14% (inactive).

On to `CCC1Nc2ncnc(N3CCN(c4ccccc4)CC3)c2N(Cc2ccc(Cl)cc2)C1=O` (stereo not drawn), for which the “activity change, negative = inhibition” value is -0.364% (inactive).

With `COC(=O)C(C)Sc1nc2c(c(=O)n(C)c(=O)n2C)n1Cc1cccc(C)c1` (stereo not drawn), the “activity change, negative = inhibition” value was 5.21% (inactive).

`O=C(Cn1ccc2cc(S(=O)(=O)N3CCCC3)ccc21)NCc1ccccc1`: the “activity change, negative = inhibition” value was 14.6% (inactive).

With `O=C1CCN(Cc2ccccc2)CCN1[C@H](CSc1ccccc1)c1ccccc1`, the “activity change, negative = inhibition” value is 26.6% (inactive).

For `COC(=O)Cc1ccc(OC(=O)C2CCN(S(=O)(=O)c3ccc(OC)c(OC)c3)CC2)cc1`, the “activity change, negative = inhibition” value was 22.6% (inactive).

Turning to `COc1cccc(NC(=S)N(CCc2c(C)[nH]c3ccccc23)Cc2ccco2)c1`, the Potency is 20.6 µM (active).

Turning to `COc1ccc(NS(=O)(=O)c2cc(NC(=O)C3CCCCC3)ccc2N2CCOCC2)cc1`, the Potency was 20.6 µM (active).

For the compound `CCc1ccc(NC(=O)CN2C(=O)COc3ccc(S(=O)(=O)N4CCCC4)cc32)cc1`, the “activity change, negative = inhibition” value was 1.71% (inactive).

For `Cc1ccc(CSCC(=O)N(C)CC(=O)Nc2ccc(C)cc2)cc1`, the “activity change, negative = inhibition” value is -21.2% (inactive).

For `CC(=O)N1c2ccc(S(=O)(=O)N3CCC(C(=O)N4CCN(c5ccccc5)CC4)CC3)cc2CC1C` (stereo not drawn), the “activity change, negative = inhibition” value was -10.6% (inactive).

On to `COC(=O)CSc1nc2ccccc2c(=O)n1Cc1ccccc1`, for which the “activity change, negative = inhibition” value was -3.93% (inactive).

`COc1ccc2c(CC(=O)NNC(=O)c3ccccc3F)coc2c1`: the “activity change, negative = inhibition” value is -10.1% (inactive).

For the compound `O=C(Nc1nnc(-c2ccccc2)o1)c1cc(-c2cccs2)nc2ccccc12`, the “activity change, negative = inhibition” value is -10.2% (inactive).

With `CN1C2CCC1CC(NC(=O)c1ccc([N+](=O)[O-])cc1)C2` (stereo not drawn), the “activity change, negative = inhibition” value is 2.06% (inactive).

For the compound `O=C(NCc1cccs1)C1CCN(S(=O)(=O)c2ccc(Cl)cc2)CC1`, the “activity change, negative = inhibition” value was 8.41% (inactive).

As for `COc1cccc(C(=O)NCCS(=O)(=O)NCC2CCCO2)c1` (stereo not drawn), the “activity change, negative = inhibition” value was 13.3% (inactive).

Take `COCCN1C(=O)C(=O)/C(=C(/O)c2ccc(S(=O)(=O)N3CCCCC3)cc2)C1c1ccc(OC)c(OC)c1` (stereo not drawn): the “activity change, negative = inhibition” value was 6.1% (inactive).
